From PubChem BioAssay (NCI)
Compounds without any hit were thinned out: in the full panel of roughly 83,000, 20% have a hit.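 How to read the values: 0–100, growth inhibition (40 = 60% inhibited); 0, no net growth; -100 to 0, cell death (-40 = 40% of starting cells died; -100 = all dead).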 Values without a mark were called inactive. Active and inactive are the calls of the source. The calls were made as follows: active = growth percent below 10; inactive = the rest.

Columns and labels:
Test in all cases: NCI-60 one-dose screen, 48 h (100 = growth as untreated, 0 = no growth, -100 = all killed)
Settings in all cases: 10 µM unless noted
NCI-H23 lung = system: NCI-H23 lung
NCI-H226 lung = system: NCI-H226 lung
NCI-H322M lung = system: NCI-H322M lung
HOP-62 NSCLC = system: HOP-62 NSCLC
NCI-H460 lung = system: NCI-H460 lung
HOP-92 NSCLC = system: HOP-92 NSCLC
A549/ATCC NSCLC = system: A549/ATCC NSCLC
786-0 renal = system: 786-0 renal
COLO 205 colon = system: COLO 205 colon
DU-145 prostate = system: DU-145 prostate
K-562 leukemia = system: K-562 leukemia
MALME-3M melanoma = system: MALME-3M melanoma
MDA-MB-231 breast = system: MDA-MB-231 breast
SF-268 CNS = system: SF-268 CNS
SF-295 CNS = system: SF-295 CNS
SF-539 CNS = system: SF-539 CNS
UACC-257 melanoma = system: UACC-257 melanoma
M14 melanoma = system: M14 melanoma
NCI-H522 lung = system: NCI-H522 lung
RXF 393 renal = system: RXF 393 renal

Compound	growth (NCI-H23 lung)	growth (NCI-H226 lung)	growth (NCI-H322M lung)	growth (HOP-62 NSCLC)	growth (NCI-H460 lung) [%]	growth (HOP-92 NSCLC)	growth (A549/ATCC NSCLC)	growth (786-0 renal)	growth (COLO 205 colon)	growth (DU-145 prostate)	growth (K-562 leukemia)	growth (MALME-3M melanoma)	growth (MDA-MB-231 breast)	growth (SF-268 CNS)	growth (SF-295 CNS)	growth (SF-539 CNS)	growth (UACC-257 melanoma)	growth (M14 melanoma)	growth (NCI-H522 lung)	growth (RXF 393 renal)
O=P1(NCCCl)OCCCN1CCCl (centres undefined)	107%	109%	106%	108%	109	97.4%	121%	93.5%	112%	110%	95.8%	120%	120%	109%	99.2%	98.3%	116%	106%		
CC[C@H](C)[C@H](NC(=O)[C@H]1CCCCN1C)C(=O)N(C)[C@H](CCc1nc(C(=O)N[C@@H](Cc2ccccc2)C[C@H](C)C(=O)OC)cs1)C(C)C	31%	28.6%	40.9%	14.3%		12.9%	17%	7.3% (active)	-64.1% (active)	6.52% (active)	9.7% (active)	65.4%	11.8%	19.6%	7.05% (active)	0.775% (active)		-15.3% (active)	-14.6% (active)	
CC12CCC3C(CCC4=CC(=O)CCC43CF)C1CCC2=O (centres undefined)	106%	111%	102%	124%		114%	99.3%	106%	135%	116%	93.5%	94.2%	118%	110%	106%	106%	97%	103%	87.3%	67.7%
CCOc1ccc(/C=C/[N+](=O)[O-])cc1	87.8%	81.4%	98.5%	110%		76.6%	78.8%	92.4%	94.1%	99.3%	69%	106%	92.8%	98.9%	82.5%	39%	85.5%	54.5%	96.8%	16.9%
COC(=O)C1OC(Oc2ccc(N(CCCl)CCCl)cc2)C(OC(C)=O)C(OC(C)=O)C1OC(C)=O (centres undefined)	92.9%	96.7%	108%	94.4%		78%	75.9%	75%	95.3%	104%	94.6%	96.1%	88.5%	79.1%	53.1%	70.9%	79.6%	102%	67.9%	
CC1=C([Te]c2ccc(O)cc2)C(=O)c2ccccc2C1=O	-19.6% (active)	-35.4% (active)	22.3%	-25.2% (active)		-56.5% (active)	6.97% (active)	-1.41% (active)	-88.5% (active)	7.43% (active)	-36.6% (active)	5.22% (active)	3.12% (active)	13.8%	-37.4% (active)	-19.1% (active)	11.7%	-24.2% (active)	0.775% (active)	-0.398% (active)
CCC[CH2][Sn]([CH2]CCC)([CH2]CCC)[O]c1ccc(Cl)cc1Cl	-87.2% (active)	-86.5% (active)	-80.1% (active)	-91.7% (active)		-84.9% (active)	-82% (active)	-93.8% (active)	-75.2% (active)	-99.4% (active)	-65% (active)	-61.5% (active)	-78.2% (active)	-91% (active)	-37% (active)	-83.4% (active)	-88.8% (active)	-83.9% (active)	-90.1% (active)	-96.2% (active)
COC(=O)[C@@H](C)C[C@H](Cc1ccccc1)NC(=O)c1csc([C@@H](C[C@H](C(C)C)N(C)C(=O)[C@@H](NC(=O)[C@H]2CCCCN2C)C2CCCCC2)OC(C)=O)n1	16.1%	20.5%	34.1%	-19.8% (active)		-13.2% (active)	11.4%	3.22% (active)	-75.7% (active)	6.23% (active)	-0.636% (active)	56.9%	-3.53% (active)	8.92% (active)	-3.03% (active)	-22.3% (active)	48%	-35.1% (active)	-32.1% (active)	65.5%
C=CCCCN=C=S	82%	94.9%	80.7%	76.1%		92%	75.2%	93.4%	91.2%	60.5%	59.8%	76.7%	68.3%	77.4%	92.4%		62.5%	60.9%	38%	80%
CCOC(=O)CCC(NC(=O)C(Cc1ccc(N(CCCl)CCCl)cc1)NC=O)C(=O)OCC (centres undefined)	1.98% (active)	57.5%	88%	113%		-2.74% (active)	61.8%	-40.8% (active)	111%	36.3%	35.6%	-80.2% (active)			21.5%	-61.7% (active)	-9.97% (active)	-62.9% (active)	-67.6% (active)	-75.9% (active)
COc1ccc(/C=C\c2cc(OC)c(OC)c(OC)c2)cc1NC(=O)/C=C/c1cc(OC)c(OC)c(OC)c1	25.7%	46.8%	55.1%	45.5%		55.5%	56.6%	39.9%	42.1%	95.2%		58%	63.9%	61.1%	12.5%	44.5%	70.6%	31.6%	34.3%	1.99% (active)
CCOC(=O)[C@@H](C)C[C@H](Cc1ccccc1)NC(=O)c1csc([C@@H](C[C@H](C(C)C)N(C)C(=O)[C@H](CC)NC(=O)[C@H]2CCCCN2C)OC(C)=O)n1	28.4%	65.2%	43.1%	20.2%		41.5%	7.92% (active)	8.33% (active)	-61.6% (active)	5.21% (active)	6.71% (active)	71.7%	5.4% (active)	29.1%	1.53% (active)	-9.33% (active)	39.1%	-25.7% (active)	-22.8% (active)	28.8%
CCNc1nc(Cl)nc(NCC)n1	111%	90.4%	100%	93%		65.1%	85.7%	108%	102%	123%	35.1%	133%	104%	102%	84.1%	97.2%	89%	101%	105%	
CC[C@]12C=CCN3CC[C@@]4(c5ccc(OC)cc5N(C)[C@H]4[C@@](O)(C(=O)OC)[C@@H]1OC(=O)CCCC[P+](c1ccccc1)(c1ccccc1)c1ccccc1)[C@@H]32	6.4% (active)	15.1%	47.1%	26.4%		-30% (active)	22.1%	57.2%	-93.7% (active)	14.7%	21.7%	-35.8% (active)	-2.41% (active)	16.2%	58.1%	19%	2.15% (active)	29.4%	-5.5% (active)	-13.3% (active)
Cc1cc(C)cc(Nc2nc3c(s2)CC[C@@]2(C)C3=CC[C@@H]3[C@@H]2CC[C@]2(C)C(=O)CC[C@@H]32)c1	76.9%	49.9%	79.9%	90%		70.7%	72.9%	31%	92.5%	41.2%	17.1%	79.6%	77.5%	67.4%	42.9%	23%	87.9%	83.4%	66.1%	-7.45% (active)
Nc1nc([Se])c2ncn(C3OC(CO)C(O)C3O)c2n1 (centres undefined)	51%	78.5%	84.3%	12.3%		43%	102%	29.4%	124%	39.9%	21.7%	69.3%	22%	87%	42.6%	81%	83.8%	40.6%	71.6%	
